Screening results: PubChem, National Center for Advancing Translational Sciences (NCATS)
Hits are enriched below; roughly 19% of the tested compounds scored in any of these assays.
HepG2 tox: qHTS for Inhibitors of TGF-b: Cytotox Counterscreen; 410,000 compounds, 0.76% hits; AID 588856, 2011; Potency, µM (series often up to 46.1 µM), usual class: cytotoxic; HepG2 CAGA-GFP viability, ATP luminescence, 18 h
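HepG2 CAGA-GFP cells (1000/well, DMEM with 1% FBS) received compound, then TGF-beta at 500 pg/mL final, and were incubated 18 hours at 37 degrees C. Viability was read by CellTiter-Glo luminescence. Media-only wells were set as complete cell-killing and DMSO as no toxicity.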
IL-1B inflam inh: qHTS for Inhibitors of Inflammasome Signaling: IL-1-beta AlphaLISA Primary Screen. THP-1 LPS/ATP IL-1B secretion, AlphaLISA, 16 h; stronger effect = lower value. activity change, % at 57.5 µM. 360,000 compounds, 4.7% hits. AID 743279, 2014; in the data active = activity change below about -50%; inconclusive = mostly about -30% to -49%
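THP-1 cells pretreated 1 hr with compounds (up to 57.5 uM final), then stimulated with LPS (250 ng/mL final) plus ATP (1.25 mM final); secreted IL-1B measured by AlphaLISA after 16 hr, decreased signal indicating inhibition.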
TDP1 inh: qHTS Assay for Inhibitors of Tyrosyl-DNA Phosphodiesterase (TDP1); Tyrosyl-DNA phosphodiesterase 1 (Homo sapiens), Q9NUW8; recombinant TDP1, AlphaScreen DNA substrate cleavage; Potency, µM (highest dose often 130 µM), usual class: inhibitors; 350,000 compounds, 0.28% hits; note: nearly all actives have a fitted effect of over 40% in size
Target sequence (Q9NUW8 whole entry, looked up): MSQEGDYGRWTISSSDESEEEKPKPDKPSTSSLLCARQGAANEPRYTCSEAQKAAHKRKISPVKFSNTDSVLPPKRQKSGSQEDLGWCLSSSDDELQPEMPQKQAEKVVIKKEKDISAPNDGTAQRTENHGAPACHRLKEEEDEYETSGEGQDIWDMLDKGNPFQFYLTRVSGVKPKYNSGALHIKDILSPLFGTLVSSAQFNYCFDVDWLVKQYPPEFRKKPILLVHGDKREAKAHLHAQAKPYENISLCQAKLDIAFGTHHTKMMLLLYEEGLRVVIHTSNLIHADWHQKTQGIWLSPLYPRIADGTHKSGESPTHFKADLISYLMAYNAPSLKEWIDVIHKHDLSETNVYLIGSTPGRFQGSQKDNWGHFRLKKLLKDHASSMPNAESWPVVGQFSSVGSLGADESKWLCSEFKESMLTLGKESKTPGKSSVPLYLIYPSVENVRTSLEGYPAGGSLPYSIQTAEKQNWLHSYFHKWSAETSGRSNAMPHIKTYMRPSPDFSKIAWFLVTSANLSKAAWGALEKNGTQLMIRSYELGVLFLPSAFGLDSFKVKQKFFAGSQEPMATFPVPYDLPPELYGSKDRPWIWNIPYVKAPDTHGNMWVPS
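Enzyme-compound mixtures sat 15 min at room temperature, followed by a 5 min reaction with 15 nM final substrate and 10 min with AlphaScreen beads. Recombinant human Tdp1 was used at 1 nM final.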
TGFb inhibitor: qHTS for Inhibitors of TGF-b; HepG2 CAGA-GFP TGF-b/SMAD3 reporter, GFP fluorescence, 18 h; TGF-beta stimulated, 500 pg/mL final; Potency, µM (series often up to 46.1 µM), usual class: inhibitors; 410,000 compounds, 1.2% hits; note: nearly all actives have a fitted effect of over 65% in size
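Cell-based qHTS in HEPG2 carrying a CAGA-GFP Smad reporter; compounds added before 500 pg/mL final TGF-beta, 18 h incubation at 37 degrees C, GFP fluorescence quantified per cell by imaging cytometry.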
DT40 TDP1 CPT: qHTS for Inhibitors of human tyrosyl-DNA phosphodiesterase 1 (TDP1): qHTS in cells in presence of CPT; chicken DT40 Tdp1-/-;hTDP1 cells + 20 nM CPT, ATP luminescence, 48 h; Potency, µM (highest dose often 46.2 µM), hits mostly inhibitors; 420,000 compounds, 12% hits; AID 686979, 2013; note: nearly all actives have a fitted effect of over 55% in size
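Cell growth measured by CellTiter-Glo luminescence after a minimum 48 h, 37 C compound exposure with 20 nM CPT in Tdp1-knockout DT40 cells stably expressing hTDP1, seeded 400/well; qHTS titration format.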
DT40 TDP1 no CPT: qHTS for Inhibitors of human tyrosyl-DNA phosphodiesterase 1 (TDP1): qHTS in cells in absence of CPT; AID 686978, 2013; 420,000 compounds, 15% hits; DT40 Tdp1-/- hTDP1 cells, no CPT, ATP luminescence, 48 h; Potency, µM (doses to about 46.2 µM), most hits filed as inhibitors; note: nearly all actives have a fitted effect of over 55% in size
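Luminescent ATP content (CellTiter-Glo) served as the growth readout. Knockout chicken DT40 cells expressing human TDP1 were exposed to compounds without camptothecin for a minimum 48 hr at 37 °C.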
Hits are given with their value; n = inactive; u = inconclusive; x = no result given; [ ] = another dose, or the depositor's remark. Unless noted, calls come from the whole dose curve; as a rule, active = well fitted curve in the direction sought with a large enough effect; inconclusive = small, poorly fitted or top-dose-only effect, or another doubt; inactive = no such curve, though single readings can be large; an effect the other way counts as inactive or inconclusive.

SMILES | HepG2 tox | IL-1B inflam inh | TDP1 inh | TGFb inhibitor | DT40 TDP1 CPT | DT40 TDP1 no CPT
COc1ccccc1CNC(=O)C1CCN(Cc2nc(-c3cccc(Cl)c3)oc2C)CC1 | n | n | n | n | 21µM | u
COc1ccc(Br)c2c1-c1nc(NC(=O)c3cccc(C)c3)sc1C2 | n | x | n | u | u | 23µM
CC(C)(C)OC(=O)N1CCC(c2c(C(=O)N3CCN(C4CCCCC4)CC3)cnn2-c2cccc(Cl)c2)CC1 | n | x | n | n | 16µM | 23µM
C/C(=N\Nc1ccc(F)cc1F)c1ccc(N2CCOCC2)cc1 | n | n | n | n | u | u
Cc1ccc(CN(C(=O)COc2ccccc2[N+](=O)[O-])c2ccccn2)o1 | n | x | n | n | u | u
CCc1ccc2oc(-c3ccc(C)c(NC(=O)COc4ccccc4Cl)c3)nc2c1 | n | x | x | n | n | u
CCOc1ccc(NC(=O)N2CCN(C(=O)c3nsc4ccccc34)CC2)cc1 | n | x | n | n | u | u
O=C(NC(c1ccc(Cl)cc1)c1ccsc1)C1CCN(Cc2cccc(Cl)c2)CC1 (stereo unspecified) | n | n | x | u | 5.2µM | 4.6µM
Cc1cccc(C)c1NC(=O)CN1C(=O)S/C(=C\c2cccn2-c2cccc(C(=O)O)c2)C1=O | n | n | x | n | n | n
Cc1ccc(NC(=O)c2oc3ccc(S(=O)(=O)N4CCC5(CC4)OCCO5)cc3c2C)c(C)c1 | n | x | n | u | 8.2µM | 6.51µM
O=S(=O)(c1ccccc1)N1CCC2(CCCN(c3ccccn3)C2)CC1 | x | x | x | x | u | 21µM
O=C(OCCOc1ccc(Cl)cc1)c1cc(S(=O)(=O)N2CCCCC2)ccc1N1CCOCC1 | n | n | x | u | 13µM | u
O=C(c1ccc(CSc2nc3ccncc3n2Cc2ccccc2)cc1)N1CCCCCC1 | n | x | n | u | 9.2µM | 16µM
CCOC(=O)c1c(NC(=O)C(C)Sc2cn(CCNC(=O)c3c(F)cccc3F)c3ccccc23)sc2c1CCC2 (stereo unspecified) | n | x | n | n | 21µM | 16µM
Cc1ccsc1C(=O)N(c1nc2ccccc2s1)c1c(C)cccc1C | n | n | n | n | u | 23.1µM
COc1ccc(N(CC(=O)Nc2cc(OC)c(OC)cc2C(=O)O)S(=O)(=O)c2c(C)noc2C)cc1 | n | n | n | n | n | n
COc1cc(NC(=O)N2CCC(CN3CCOCC3)CC2)cc(OC)c1OC | n | x | n | n | n | n
CC(=O)NCCc1nc2ccccc2n1CCCCOc1ccccc1 | n | n | x | n | u | 13µM
CCc1ccccc1Nc1nc(N)nc(CSCC(=O)Nc2ccc(C)c(C)c2)n1 | n | n | n | n | n | u
Cc1c(C(=O)NCc2cccc([N+](=O)[O-])c2)sc(=O)n1Cc1cccc(F)c1 | n | u | x | n | u | n
CCN(CCCNC(=O)CNC(=O)c1nn(-c2ccc(OC)c(OC)c2)c(=O)c2ccccc12)c1ccccc1 | n | u | n | n | u | 18µM
Clc1ccc(Cl)c(Cl)c1Cl | x | x | n | x | x | x
O=C(CSc1nc2ncccc2o1)Nc1cccc(C(F)(F)F)c1 | n | x | n | n | n | n
CCc1nnc(SCC(=O)Nc2ccc(F)cc2F)c2cc3sc(C)cc3n12 | n | x | n | n | n | n
